Laboratory results: ChEMBL document CHEMBL1157539, “Thousands of chemical starting points for antimalarial lead identification” (Nature, 2010)

How the values were obtained:
Type in all cases: functional
Plasmodium falciparum [1] = assay: GSK_TCMDC: Inhibition of Plasmodium falciparum 3D7 in whole red blood cells, using parasite LDH activity as an index of growth. Test compounds present at 2uM
Plasmodium falciparum [2] = assay: GSK_TCMDC: Inhibition of Plasmodium falciparum Dd2 in whole red blood cells, using parasite LDH activity as an index of growth. Test compounds present at 2uM
HepG2 = assay: GSK_TCMDC: Percent inhibition of human HepG2 cell line. Test compounds present at 10uM.

SMILES | Inhibition (Plasmodium falciparum [1]) | Inhibition (Plasmodium falciparum [2]) | Inhibition (HepG2)
COc1cc(Cc2cnc(N)nc2N)cc(OCCCCC2NC(=O)NC2=O)c1OC (stereo not drawn) | 94% | 0% | 2%
c1cncc(CN2CCCN(c3ccc4c(c3)CCN(Cc3ccc(-c5ncc[nH]5)cc3)CC4)CC2)c1 | 99% | 33% | 7%
O=C(Nc1ccc(F)c(C(F)(F)F)c1)N[C@H]1CCN(CCCCCNC(=O)C2CC2c2ccc(Cl)c(Cl)c2)C1 (stereo partly drawn) | 90% | 0% | 46%
COc1cccc(CNC(=O)c2cc(CNCc3ccccc3)ccc2-c2cccc(CNCc3ccc(-c4ccccc4)cc3)c2)c1.O=C(O)C(F)(F)F | 95% | 15% | 22%
N=C(N)NC(=O)Nc1cc(Cl)c(Cl)c(Br)c1 | 99% | 99% | 16%
CN(Cc1cccc(F)c1)C1CCN(c2cc(NC(=O)c3cccc(F)c3)ccn2)CC1.O=C(O)C(F)(F)F | 94% | 13% | 12%
CCCCN1CCN(CCCNc2c3ccccc3nc3ccccc23)CC1.Cl | 100% | 70% | 26%
N#Cc1c(N)nc(SCC(=O)Nc2cc(C(F)(F)F)ccc2Cl)c(C#N)c1-c1cccs1 | 90% | 96% | 23%
COc1ccc(NC(=O)[C@H](CC(C)C)Nc2cc(C)nc(NCCc3ccc(F)cc3)n2)cc1.O=C(O)C(F)(F)F | 100% | 79% | 1%
Cc1ccc(-n2ncc(C(=O)Nc3cc(Cl)cc(Cl)c3)c2C2CCNCC2)cc1C.Cl | 100% | 77% | 65%
CS(=O)(=O)NCCCNCc1ccc(-c2ccc(-c3nc4cc(C(F)(F)F)ccc4[nH]3)s2)cc1.O=C(O)C(F)(F)F | 99% | 73% | 21%
O=C(Nc1ccc(N2CCN(Cc3ccccc3)CC2)cc1)c1cccs1.O=C(O)C(F)(F)F | 87% | 86% | 0%
Cc1cc(C(=O)Nc2ccc3c(c2)CCN3C2CCN(Cc3csc4ccccc34)C2)no1 (stereo not drawn) | 96% | 96% | 1%
O=C(O)C(F)(F)F.O=S(=O)(NCCN1CCCC1)c1cccc(-c2ccc(CNCc3ccc(F)cc3)cc2)c1 | 100% | 41% | 38%
Cc1cccc(C)c1OC(=O)CSc1nnc(-c2ccccc2O)o1 | 97% | 0% | 11%
CCn1c(C2CCN(CCC3CCN(C(=O)/C=C/c4ccc(Cl)c(Cl)c4)CC3)CC2)nc2ccccc21 | 86% | 0% | 17%
CNC(=O)C1Cc2c([nH]c3c(C)cccc23)C2(N1)C(=O)Nc1ccc(OC(F)(F)F)cc12 (stereo not drawn) | 100% | 50% | 0%
COc1ccc2c(N/N=C/c3cccc([N+](=O)[O-])c3)cc(C)nc2c1 | 100% | 97% | 18%
N[C@@H](Cc1cc(I)c(Oc2ccc(O)c(C(=O)O)c2)c(I)c1)C(=O)O | 97% | 21% | 57%
CN(C)CCOc1cc(NC(=O)Nc2ccc(-c3ccccc3)cc2)ccc1I | 100% | 45% | 9%
Cc1ccc(NC(=O)NC2CCN(CCC(NC(=O)Cc3ccccc3)c3ccc(Cl)c(Cl)c3)CC2)cc1 (stereo not drawn) | 100% | 2% | 16%

SMILES | Inhibition (Plasmodium falciparum [1]) | Inhibition (Plasmodium falciparum [2]) | Inhibition (HepG2)
COc1ccc(Cn2c(Nc3cccc(C(F)(F)F)c3)nc3cc(C(=O)NC(C)C)cnc32)cc1Cl | 85% | 81% | 0%
Br.Oc1ccc(CCNCCCCCCNCCc2ccc(Br)cc2)cc1O | 99% | 5% | 2%
COc1ccc(CNC2Cc3ccccc3C2)cc1-c1ccc(S(=O)(=O)NCc2ccccc2)s1.O=C(O)C(F)(F)F | 97% | 25% | 22%
CC(C)(CNCc1ccc(Cl)cc1)c1nc(-c2ccc(Cl)c(O)c2)c(-c2ccncc2)[nH]1.Cl | 100% | 98% | 86%
COc1csc2cc(Br)ccc12 | 100% | 0% | 6%
CCN(CC)/C(=N/C(=N)Nc1ccc(C)cc1)NCCCCCCN/C(=N\C(=N)Nc1ccc(C)cc1)N(CC)CC | 97% | 98% | 10%
Nc1nc(N)c2c(ccc3c2ccn3CCCCO)n1 | 93% | 49% | 61%
COC(=O)c1cc(OC2CCOC2=O)cc2c1OC(C)(C)O2 (stereo not drawn) | 97% | 0% | 6%
COc1ccc2nccc([C@@H](O)CN3CCC(NC(=O)/C=C/c4cccc(-c5ccccc5)c4)CC3)c2c1 | 98% | 83% | 12%
Cc1cc(NC2CCCC2)nc(Nc2ccccc2)n1 | 100% | 75% | 26%
COc1ccc(C[C@H](N)C(=O)N[C@H]2[C@@H](O)[C@H](n3cnc4c(N(C)C)ncnc43)O[C@@H]2CO)cc1.Cl | 100% | 91% | 98%
CC(C)c1ccc(NC(S)=NN=Cc2ccccn2)cc1 | 100% | 98% | 47%
COc1ccc2[nH]c(C)cc(=NN=Cc3ccccc3Cl)c2c1 | 100% | 100% | 0%
CCN(CC)CCN(Cc1ccc(-c2ccc(C(F)(F)F)cc2)cc1)C(=O)Cn1c(SCc2ccc(F)c(F)c2F)nc(=O)c2c1CCC2.O=C(O)C(O)C(O)C(=O)O | 91% | 96% | 100%
CC(O)C1CCCCN1C(=O)c1ccc(-c2cccc(-c3nc4cc(F)ccc4[nH]3)c2)cc1 (stereo not drawn) | 100% | 97% | 30%
Nc1cccc(CNCc2cccc(-c3cccc(-c4nc5cc(F)ccc5[nH]4)c3)c2)c1.O=C(O)C(F)(F)F | 100% | 82% | 5%
Cc1noc(C)c1-c1cccc(CNCc2cccc(-c3csc(-c4nc5ccccc5[nH]4)c3)c2)c1.O=C(O)C(F)(F)F | 100% | 74% | 32%
CCN(CCCN1CCCCC1)c1cc(C)nc(Nc2cc(C(F)(F)F)ccc2C)n1.O=C(O)C(F)(F)F | 96% | 41% | 35%
CCCCCCNC(=O)C1Cc2c([nH]c3ccc(F)cc23)C2(CCN(Cc3ccccc3)CC2)N1 (stereo not drawn) | 97% | 39% | 11%
O=C(N[C@@H](CC1CCCCC1)C(=O)NCCN1CCOCC1)c1ccc(O)c(-c2ccc(Cl)c(Cl)c2)c1 | 97% | 99% | 0%
CCc1ccc(NC(=O)c2ccc(CN3CCCN(CCC(C)C)CC3)cc2)cc1.O=C(O)C(F)(F)F | 96% | 25% | 48%

SMILES | Inhibition (Plasmodium falciparum [1]) | Inhibition (Plasmodium falciparum [2]) | Inhibition (HepG2)
Cc1cc(NCC(c2ccccc2)c2ccccc2)nc(NCc2ccc(C(F)(F)F)cc2)n1 | 100% | 79% | 29%
CC(C)CN1CCC(COc2ccc3ncn(-c4cc(O[C@H](C)c5ccccc5C(F)(F)F)c(C(N)=O)s4)c3c2)CC1 | 97% | 86% | 46%
CCCCCn1c(Sc2ccc(C#N)c([N+](=O)[O-])c2)nnc1-c1cc(OC)cc(OC)c1 | 93% | 24% | 17%
COCCNCc1ncsc1-c1ccc2c(Nc3ccc(Oc4ccccc4)cc3)ccnc2c1 | 91% | 93% | 34%
COc1ccc2nccc([C@@H](O)CN3CCC(c4cc(-c5ccc(Cl)cc5)[nH]n4)CC3)c2n1 | 97% | 56% | 43%
Cc1nc(C)c(-c2ccc(C(=O)c3ccccc3)cc2)c(O)c1Br | 95% | 96% | 0%
CC1CCN(CC[C@H]2CCCN2S(=O)(=O)c2cccc(NC(=O)c3cc4ccccc4s3)c2)CC1 | 97% | 41% | 28%
Cl.OC(CN1CCN(c2cccc(Cl)c2)CC1)C(c1ccccc1)c1ccccc1 (stereo not drawn) | 85% | 4% | 0%
Br.CC1(C)NC(N)=NC(=N)N1OCCOc1cccc(C(F)(F)F)c1 | 93% | 97% | 67%
COc1cccc2[nH]c(NCCCNCc3cc(Br)cc(Br)c3)nc12 | 88% | 2% | 5%
CCNc1cc(C(=O)N[C@@H](Cc2ccccc2)[C@H](O)CNC(C)CCCC(C)C)cc(N2CCCS2(=O)=O)c1.O=CO (stereo partly drawn) | 99% | 98% | 2%
Fc1ccc(Nc2ccnc3cc(-c4ccc(CN5CCOCC5)o4)ccc23)c(Cl)c1 | 100% | 100% | 42%
COc1ccccc1-c1ccc(C(=O)NCC2CCCN(Cc3cccc(C(F)(F)F)c3)C2)s1.O=C(O)C(F)(F)F (stereo not drawn) | 81% | 37% | 18%
COc1c(C2CCN(CCCCNC(=O)c3ccc(-c4ccc(C#N)cc4)cc3)CC2)ccc2c1C(C)(C)CCC2(C)C | 100% | 86% | 98%
COc1ccc(Cl)cc1N1CCN(CCCNC(=O)c2ccc(-c3nc4cc(Cl)c(F)cc4[nH]3)c(F)c2)CC1 | 100% | 91% | 21%
CCC(=O)Nc1cc(=O)[nH]c2nc(-c3ccc(Cl)cc3)nn12 | 84% | 62% | 3%
CCc1ccc(NC(=O)c2ccc(CN3CCCN(Cc4cccs4)CC3)cc2)cc1.O=C(O)C(F)(F)F | 87% | 0% | 57%
O=C(O)C(F)(F)F.O=[N+]([O-])c1cccc(CNC2CCN(Cc3ccc4ccccc4c3)CC2)c1 | 100% | 22% | 12%
N=C(N)c1ccc(NCc2cccc(C(=O)O)c2)cc1.O=C(O)C(F)(F)F | 84% | 79% | 7%
